The full ranking holds about 81,000 sequences; the median of “one-hybrid fitness for binding NBS DNA” is about -0.1, and the highest 2% start at about 0.36. This excerpt belongs to a sample that is enriched for the highest values.

The labels stand for the following.
B1: Caulobacter ParB omega fusion; a variant is named by its letters at X, in order, B8GW30 (parent)
chain: MESVVVGEPGMSEGRRGLGRGLSALLGEVDAAPAQAPGEQLGGSREAPIEILQRNPDQPRRTFREEDLEDLSNSIREKGVLQPILVRPSPDTAGEYQIVAGERAWRAAQRAGLKTVPIMVRELDDLAVLEIGIIENVQRADLNVLEEALSYKVLMEKFERTQENIAQTIGKSXSHVANXMRLLXLPDEVQSYLVSGELTAXHARAIAAAADPVALAKQIIEGGLSVRETEALARKAPNLSAGKSKGGRPPRVKDTDTQALESDLSSVLGLDVSIDHRGSTGTLTITYATLEQLDDLCNRLTRGI

The variants in this experiment derive from B1. Kind of experiment: one-hybrid fitness for binding NBS DNA (the Noc-binding site; scaled: cognate 1, non-cognate 0); higher = stronger binding. Particulars: with NBS DNA site. Summed up:
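Pre- and post-selection plasmids were Illumina-sequenced, three replicate libraries were pooled, and any variant with under 10 reads was removed. The libraries were Caulobacter ParB with four specificity codons randomised, selected in E. coli USO through a HIS3 reporter whose site is 19 bp from the promoter. Cells grew 48 hours at 37°C on M9 without histidine, with 0.1 mM IPTG and 5 mM 3-AT. Fitness is the log change in variant-to-wild-type read ratio, rescaled against cognate and non-cognate.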
Take HAVV: the “one-hybrid fitness for binding NBS DNA” value is at most 0.2.
Then QQND, with at most 0.2; and QQDP, with at most 0.2.
The figure for QQNR is 0.786.
The figure for QQNH is 0.355.
Regarding QQDR, the “one-hybrid fitness for binding NBS DNA” value was found to be 0.388.
Then QQDC, with at most 0.2; and MWSL, with at most 0.2.
Turning to SQER, the “one-hybrid fitness for binding NBS DNA” value is at most 0.2.
Then THTW, with at most 0.2.
Then TSGY, with at most 0.2.
Regarding ASWL, the “one-hybrid fitness for binding NBS DNA” value is at most 0.2.
Regarding TAQM, the “one-hybrid fitness for binding NBS DNA” value was at most 0.2.
On to QTME, for which the “one-hybrid fitness for binding NBS DNA” value is at most 0.2.
The figure for QAAN is at most 0.2; for QAFD it is at most 0.2; for QAFS it is 0.218.
On to QAAD, for which the “one-hybrid fitness for binding NBS DNA” value was at most 0.2.
As to QAFR, the “one-hybrid fitness for binding NBS DNA” value worked out at 0.427.
In the case of QAAR, the “one-hybrid fitness for binding NBS DNA” value turned out to be 0.511.
In the case of PSVW, the “one-hybrid fitness for binding NBS DNA” value is at most 0.2.
Then VMFK, with at most 0.2; and EIKV, with at most 0.2; and RPPM, with at most 0.2.
The figure for RANR is 0.507.
For RAGP, the “one-hybrid fitness for binding NBS DNA” value was at most 0.2.
The figure for RALR is 0.32.
Then RADR, with at most 0.2; and RAGR, with 0.471; and RANN, with at most 0.2.
Then RAYR, with 0.412; and RAIR, with 0.207; and RAWR, with 0.248.
Turning to RAGH, the “one-hybrid fitness for binding NBS DNA” value was at most 0.2.
The figure for RAPR is at most 0.2.
Turning to RARR, the “one-hybrid fitness for binding NBS DNA” value was found to be 0.635.
On to YIKT, for which the “one-hybrid fitness for binding NBS DNA” value was at most 0.2.
On to MVAC, for which the “one-hybrid fitness for binding NBS DNA” value is at most 0.2.
Consider NQHS, for which the “one-hybrid fitness for binding NBS DNA” value is at most 0.2.
Then NVTV, with at most 0.2; and SDLG, with at most 0.2; and PSTD, with at most 0.2.
Then PRAY, with at most 0.2; and THTY, with at most 0.2; and TQQW, with at most 0.2.
PELM: the “one-hybrid fitness for binding NBS DNA” value is at most 0.2.
Then PRWT, with at most 0.2; and RAQM, with at most 0.2.
As for RACP, the “one-hybrid fitness for binding NBS DNA” value is at most 0.2.
On to RACR, for which the “one-hybrid fitness for binding NBS DNA” value was 0.379.
Regarding RAHR, the “one-hybrid fitness for binding NBS DNA” value came out at 0.487.
For RASR, the “one-hybrid fitness for binding NBS DNA” value is 0.417.
Then RAQH, with at most 0.2.
The figure for RAHH is at most 0.2; for RAQR it is 0.43.
RASP: the “one-hybrid fitness for binding NBS DNA” value was at most 0.2.
Take RAHP: the “one-hybrid fitness for binding NBS DNA” value was at most 0.2.
The figure for RASD is at most 0.2; for RACH it is at most 0.2.
The figure for FSRL is at most 0.2; for GGQY it is at most 0.2.
The figure for MRLP is at most 0.2.
For AHPF, the “one-hybrid fitness for binding NBS DNA” value is at most 0.2.
The figure for YNKI is at most 0.2.
Turning to KTLA, the “one-hybrid fitness for binding NBS DNA” value was at most 0.2.
The figure for NNIC is at most 0.2; for PFKH it is at most 0.2; for HTRG it is at most 0.2.
Then QMDN, with at most 0.2; and QMYN, with at most 0.2; and QMRS, with 0.691.
QMRF: the “one-hybrid fitness for binding NBS DNA” value stood at 0.303.
Then QMRH, with 0.584.
Then QMLS, with 0.317; and QMRD, with 0.277.
As for QMYS, the “one-hybrid fitness for binding NBS DNA” value came out at 0.405.
The figure for QMRP is 0.291; for QMRN it is 0.439.
Then QMIS, with 0.289; and QMPS, with 0.235.
Then AQGA, with at most 0.2; and NRGC, with at most 0.2.
For PIMT, the “one-hybrid fitness for binding NBS DNA” value was at most 0.2.
Regarding PWNH, the “one-hybrid fitness for binding NBS DNA” value is at most 0.2.
On to RINY, for which the “one-hybrid fitness for binding NBS DNA” value is at most 0.2.
In the case of GPRC, the “one-hybrid fitness for binding NBS DNA” value was at most 0.2.
The figure for TMHE is at most 0.2; for KEWT it is at most 0.2; for MTEF it is at most 0.2.
The figure for QMAD is at most 0.2; for QMAS it is 0.389; for QMAH it is 0.231.
Consider VIGG, for which the “one-hybrid fitness for binding NBS DNA” value is at most 0.2.
For QTKK, the “one-hybrid fitness for binding NBS DNA” value was 0.596.
In the case of QKVK, the “one-hybrid fitness for binding NBS DNA” value is at most 0.2.
Consider QMPK, for which the “one-hybrid fitness for binding NBS DNA” value was at most 0.2.
As for QMWK, the “one-hybrid fitness for binding NBS DNA” value was at most 0.2.
The figure for QMKK is 0.436; for QLKK it is 0.346.
The figure for QPKK is at most 0.2; for QKIK it is at most 0.2; for QCKK it is 0.485.
The figure for QTVK is at most 0.2; for QKKK it is 0.437; for QTSK it is 0.224.
For THAP, the “one-hybrid fitness for binding NBS DNA” value was at most 0.2.
Then SMSM, with at most 0.2; and VLYQ, with at most 0.2.
In the case of MNTI, the “one-hybrid fitness for binding NBS DNA” value is at most 0.2.
The figure for MEPN is at most 0.2; for DERT it is at most 0.2.
Then AAYK, with at most 0.2.
Then LNIG, with at most 0.2; and VYES, with at most 0.2; and PHHR, with at most 0.2.
Turning to NAEF, the “one-hybrid fitness for binding NBS DNA” value was at most 0.2.
Consider NGVK, for which the “one-hybrid fitness for binding NBS DNA” value was at most 0.2.
As to AANT, the “one-hybrid fitness for binding NBS DNA” value is at most 0.2.
Then QAKK, with 0.396.
Then QSKK, with 0.412; and QRKK, with 0.777.
Then QRVK, with 0.218; and QAHK, with at most 0.2; and QAVK, with at most 0.2.
Turning to QRLK, the “one-hybrid fitness for binding NBS DNA” value came to 0.329.
For the variant QHRK, the “one-hybrid fitness for binding NBS DNA” value was 0.362.
Then QSVK, with at most 0.2.
Then QIKK, with 0.243; and QHQK, with at most 0.2; and QHKK, with 0.416.
As to TDTW, the “one-hybrid fitness for binding NBS DNA” value is at most 0.2.
On to VHWG, for which the “one-hybrid fitness for binding NBS DNA” value was at most 0.2.
The figure for DTCT is at most 0.2; for VLPC it is at most 0.2; for GGCG it is at most 0.2.
In the case of PDVF, the “one-hybrid fitness for binding NBS DNA” value is at most 0.2.
Take YPIT: the “one-hybrid fitness for binding NBS DNA” value is at most 0.2.
Turning to SGYG, the “one-hybrid fitness for binding NBS DNA” value is at most 0.2.
Take SCFT: the “one-hybrid fitness for binding NBS DNA” value was at most 0.2.
The figure for METY is at most 0.2; for RRMH it is 0.403; for RCMH it is at most 0.2.
The figure for RRMD is at most 0.2; for RRMN it is 0.245; for RRMP it is at most 0.2.
Then RRMS, with 0.628.
For TKWD, the “one-hybrid fitness for binding NBS DNA” value is at most 0.2.
Turning to AEDA, the “one-hybrid fitness for binding NBS DNA” value is at most 0.2.
Then APCN, with at most 0.2; and YRRI, with at most 0.2; and AVHL, with at most 0.2.
For the variant TDRM, the “one-hybrid fitness for binding NBS DNA” value was at most 0.2.
The figure for TYEH is at most 0.2.

For the origin of these results see a collection of fitness landscapes (doi:10.1016/j.celrep.2020.107928).
